Screens from PubChem.
Only some compounds are listed: those with a hit (about 18% of all), similar ones and a draw of the others.
TDP1 inh: blocks human tyrosyl-DNA phosphodiesterase 1 | Q9NUW8 | recombinant TDP1, AlphaScreen DNA substrate cleavage | Potency, µM (top dose mostly 130 µM), hits mostly inhibitors | 350,000 tested, 0.28% active | AID 485290; further: nearly all actives have a fitted effect of over 40% in size
Target sequence (Q9NUW8 whole entry, looked up): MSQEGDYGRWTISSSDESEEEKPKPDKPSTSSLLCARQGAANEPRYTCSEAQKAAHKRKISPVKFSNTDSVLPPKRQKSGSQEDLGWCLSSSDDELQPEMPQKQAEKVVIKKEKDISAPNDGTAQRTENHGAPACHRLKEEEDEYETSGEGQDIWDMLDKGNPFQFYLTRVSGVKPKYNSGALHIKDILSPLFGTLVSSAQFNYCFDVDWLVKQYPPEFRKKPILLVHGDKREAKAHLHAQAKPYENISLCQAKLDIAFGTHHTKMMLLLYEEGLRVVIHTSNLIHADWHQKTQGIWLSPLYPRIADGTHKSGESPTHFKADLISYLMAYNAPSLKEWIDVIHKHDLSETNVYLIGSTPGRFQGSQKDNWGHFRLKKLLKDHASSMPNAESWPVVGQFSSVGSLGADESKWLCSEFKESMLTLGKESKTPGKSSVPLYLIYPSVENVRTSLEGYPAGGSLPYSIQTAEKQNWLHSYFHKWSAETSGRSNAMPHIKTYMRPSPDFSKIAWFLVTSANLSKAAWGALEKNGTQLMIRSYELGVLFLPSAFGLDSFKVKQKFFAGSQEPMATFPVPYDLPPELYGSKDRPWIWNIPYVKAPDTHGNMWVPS
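Signal: AlphaScreen proximity between streptavidin donor and anti-FITC acceptor beads on intact substrate. Reaction: Tdp1 1 nM, substrate 15 nM final, 5 min RT after 15 min compound preincubation.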
TDP1 cell CPT: DT40-hTDP1 cell growth loss with CPT. 420,000 tested, 12% active. Potency, µM (titrated, usually from 46.2 µM), usual class: inhibitors. chicken DT40 Tdp1-/-;hTDP1 cells + 20 nM CPT, ATP luminescence, 48 h; further: nearly all actives have a fitted effect of over 55% in size
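Cell growth measured by CellTiter-Glo luminescence after a minimum 48 h, 37 C compound exposure with 20 nM CPT in Tdp1-knockout DT40 cells stably expressing hTDP1, seeded 400/well; qHTS titration format.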
IL1B secr inh: blocks inflammasome-driven IL-1 beta release | THP-1 LPS/ATP IL-1B secretion, AlphaLISA, 16 h; stronger effect = lower value | activity change, % at 57.5 µM | 360,000 tested, 4.7% active; in the data active means activity change below about -50%; inconclusive means mostly about -30% to -49%
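Secreted IL-1B measured by AlphaLISA bead assay after 16 h compound exposure of THP-1 cells; compounds (final up to 57.5 uM) added 1 h before LPS (250 ng/mL) and ATP (1.25 mM) stimulation; lower signal means less secretion.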
Six1-Eya2 inh: blocks human Six1 binding to Eya2; activity change, % (test concentration not listed); 360,000 tested, 0.56% active; AlphaScreen GST-Six1/His-Eya2 binding, biochemical; stronger effect = lower value; Q15475+O00167; in the data active means activity change below about -65%; inconclusive means mostly about -30% to -63%
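AlphaScreen with GST-Six1 and His-Eya2 (5X mix: 250 nM and 500 nM), glutathione donor and nickel acceptor beads; buffer 50 mM Tris pH 8.0, 300 mM NaCl, 1 mM TCEP; 1 h at 37 C in the dark.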
DT40 TDP1 no CPT: qHTS for Inhibitors of human tyrosyl-DNA phosphodiesterase 1 (TDP1): qHTS in cells in absence of CPT | DT40 Tdp1-/- hTDP1 cells, no CPT, ATP luminescence, 48 h | Potency, µM (top dose mostly 46.2 µM), actives largely listed as inhibitors | 420,000 tested, 15% active | AID 686978, 2013; further: nearly all actives have a fitted effect of over 55% in size
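Seeded 400 DT40-hTDP1 cells/well (vehicle DMSO, no 20 nM CPT); pinned compounds; ≥48 hr at 37 °C; CellTiter-Glo luminescence as viability measure.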
CtBP-E1A blk: CtBP/E1A binding inhibition. AlphaScreen GST-E1A/His-CtBP binding, 1536-well; stronger effect = lower value. activity change, % (test concentration not listed). 340,000 tested, 0.49% active; in the data active means activity change below about -65%; inconclusive means mostly about -30% to -63%
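In 5 uL wells, 23 nL compound meets equimolar GST-E1A and His-CtBP (5X stock 125 nM each) for 2 h, 37 °C. Beads (5X, 50 ug/mL) then 1 h, 37 °C, dark.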
Each line names hits and unclear results; the compound was inactive in the other large screens. Unless noted, the call rests on the fitted dose curve; in most records, active means well fitted curve in the direction sought with a large enough effect; inconclusive means small, poorly fitted or top-dose-only effect, or another doubt; inactive means no such curve, though single readings can be large; an effect the other way counts as inactive or inconclusive.

CCCc1cc(=O)oc2cc(C)cc(O)c12	TDP1 cell CPT inconclusive, DT40 TDP1 no CPT 18µM
CC(C)C[C@@H](CN1CCC[C@@H]1CN1C(=O)C(=O)NC[C@@H]1Cc1ccc(O)cc1)N1C[C@H](Cc2ccc(O)cc2)N(CC2CCCCCC2)C(=O)C1=O	none (no result: TDP1 inh)
COc1ccc(-n2nnnc2Sc2ccc(S(=O)(=O)N3CCOCC3)cn2)cc1	none
O=C(NCc1cccc(F)c1)c1cccc2c1C(=O)c1ccc(N3CCOCC3)cc1S2(=O)=O	TDP1 cell CPT inconclusive, DT40 TDP1 no CPT inconclusive
Cc1cc(NC(=S)NC(=O)/C=C/c2ccc(S(=O)(=O)N3CCOCC3)cc2)ccc1Br	TDP1 cell CPT inconclusive, IL1B secr inh -88, DT40 TDP1 no CPT 15µM
CCn1c(SCc2cccc(OC)c2)nc2ccccc2c1=O	TDP1 cell CPT 10.3µM, DT40 TDP1 no CPT 20.6µM (no result: TDP1 inh)
O=C(Nc1ccccc1)c1cc(C2CCCCN2C(=O)OCc2ccccc2)on1 (stereo not drawn)	none (no result: TDP1 inh)
CC(OC(=O)CC1CCCCC1)C(=O)Nc1ccc(S(N)(=O)=O)cc1 (stereo not drawn)	none (no result: TDP1 inh)
C=CCc1c(C)nc2nc(SCC(=O)Nc3ccccc3CC)nn2c1C	DT40 TDP1 no CPT inconclusive (no result: IL1B secr inh, Six1-Eya2 inh, CtBP-E1A blk)
CN(C)S(=O)(=O)c1cccc(NC(=O)COc2ccccc2C(=O)Nc2ccccc2)c1	TDP1 cell CPT 18µM, IL1B secr inh inconclusive, Six1-Eya2 inh inconclusive, DT40 TDP1 no CPT 9.2µM (no result: TDP1 inh)
CCC(C)(C)NC(=O)CN(Cc1ccc2c(c1)OCO2)C(=O)CCC(=O)Nc1cc(C)ccn1	none (no result: TDP1 inh)
Cc1cc2nc[nH]c(=O)n2n1	none (no result: TDP1 inh)
COc1ccc(NC(=O)N(Cc2cc3ccc(OC)cc3[nH]c2=O)CC2CCCO2)cc1 (stereo not drawn)	TDP1 cell CPT 18µM, DT40 TDP1 no CPT 13µM
Cc1ccc(NC(=O)COC(=O)c2ccc3c(c2)C(=O)N(CCc2ccccc2)C3=O)c(C)c1	TDP1 cell CPT inconclusive, DT40 TDP1 no CPT 6.5µM
COc1ccc(OC)c(NC(=O)CSc2nc(=O)n(CCN3CCOCC3)c3c2CCC3)c1	none (no result: TDP1 inh)
C[C@@H](CN=[N+]=[N-])CN1CC[C@H](NC(=O)OCc2ccccc2)CCC1=O	TDP1 cell CPT inconclusive, DT40 TDP1 no CPT inconclusive (no result: TDP1 inh)
CC(=O)c1ccc(N2CCN(c3nc4ccccc4c4nc(-c5cccc(C)c5)nn34)CC2)cc1	none (no result: IL1B secr inh, Six1-Eya2 inh, CtBP-E1A blk)
CCOc1cc(CNCCO)cc(Br)c1OCc1ccccc1	TDP1 cell CPT 18µM, IL1B secr inh -80, DT40 TDP1 no CPT 16µM
CCOC(=O)C(CC)n1cnc2c(cnn2-c2ccc(Cl)cc2)c1=O (stereo not drawn)	TDP1 cell CPT inconclusive, DT40 TDP1 no CPT 18µM
CCCCCC1(C(=O)OCC)CC(CSC(=N)N)OC1=O (stereo not drawn)	TDP1 cell CPT 21µM, DT40 TDP1 no CPT 16µM
O=C(NNc1c(Cl)cc(Cl)cc1Cl)c1n[nH]c(=O)c2ccccc12	none (no result: CtBP-E1A blk)
Cc1[nH]n(-c2ncc(-c3ccccc3)s2)c(=O)c1C(c1ccc(Br)cc1)C(C#N)C#N (stereo not drawn)	TDP1 cell CPT inconclusive, IL1B secr inh -63.7, DT40 TDP1 no CPT inconclusive
COc1ccc(N(C(=O)c2ccco2)S(=O)(=O)c2cc(Cl)c(Cl)cc2Cl)cc1	TDP1 cell CPT 18µM, DT40 TDP1 no CPT inconclusive
Cc1no[n+]([O-])c1COc1cccc(/C=C2\N=C(c3ccccc3)OC2=O)c1	none
O=C(OCCC12CC3CC(CC(C3)C1)C2)c1ccc(NCc2cc(O)ccc2O)cc1	TDP1 cell CPT 1.84µM, IL1B secr inh -120.6, Six1-Eya2 inh inconclusive, DT40 TDP1 no CPT 2.06µM (no result: TDP1 inh)
O=C(CN1CCN(c2ncccn2)CC1)Nc1ccccc1-n1cccc1	TDP1 cell CPT inconclusive, DT40 TDP1 no CPT 13µM
CCN1CCN(C(=O)/C=C/c2ccc(C)o2)CC1	none
COc1ccc(/C=C2\C(=O)N(c3c(Cl)cc(Cl)cc3Cl)N=C2NC(=O)c2cccc([N+](=O)[O-])c2)cc1	TDP1 cell CPT 18µM, IL1B secr inh -105, Six1-Eya2 inh -79, DT40 TDP1 no CPT inconclusive
O=C(OCc1nc2ccccc2s1)c1cccc(N2C(=O)CCC2=O)c1	none
O=S(=O)(NC1CCCC1)c1ccc(S(=O)(=O)N(Cc2cccs2)CC2CCCO2)cc1 (stereo not drawn)	TDP1 cell CPT inconclusive
Cc1cc(C)cc(OCc2ccc(C(=O)N3N=C(C(F)F)CC3(O)C(F)F)o2)c1 (stereo not drawn)	TDP1 cell CPT inconclusive, DT40 TDP1 no CPT inconclusive
CC1CCN(c2ccc(NC(=O)C3CCCN3S(=O)(=O)c3ccc(F)cc3)cc2)CC1 (stereo not drawn)	TDP1 cell CPT 18µM, IL1B secr inh inconclusive, Six1-Eya2 inh inconclusive, DT40 TDP1 no CPT 4.1µM
